{"source": "PubChem BioAssay AID2069", "about": "(Sanford-Burnham Center for Chemical Genomics, 2009)", "note": "In all, about 1,200 compounds went through this assay and about 210 (18%) were called active. A selection follows. A number with no mark means an inactive call. Cut-off read from the data, not from the text of the source: active = inhibition above about 30%; inactive = the rest.", "data": [{"assay": "HTRF signal interference by compounds, confirmation, artefact control for SUMOylation inhibitor project, biochemical, uHTS (AID 2069)", "conditions": "HTRF interference counterscreen, fluorescence, at 35 µM, hits give high values", "values": [{"compound": "N#Cc1c(N(CCO)CCO)nc(N)c2c(N)nc3c(c12)CC(=O)N3Cc1cccs1", "inhibition": "25.1%"}, {"compound": "Cc1c(CC(=O)O)c(=O)oc2c(C)c(OCc3ccccc3Br)ccc12", "inhibition": "-1.95%"}, {"compound": "CC1=NN(c2ccc(C(=O)O)cc2)C(=O)/C1=C\\c1ccc(OC(=O)c2cccs2)cc1", "inhibition": "12.1%"}, {"compound": "O=C(NN1C(=O)CSC1=S)C(=O)NN1C(=O)CSC1=S", "inhibition": "32.4% (active)"}, {"compound": "NC(=O)N/N=C/c1ccc2cccc(OCc3ccccc3)c2n1", "inhibition": "68.3% (active)"}, {"compound": "CC(=O)c1sc2nc(CSc3nnnn3-c3ccccc3)[nH]c(=O)c2c1C", "inhibition": "0.9%"}, {"compound": "CC(=O)Nc1ccc(-c2cn3cccnc3n2)cc1", "inhibition": "52.3% (active)"}, {"compound": "Cc1c(NC(=S)N/N=C/c2cc([N+](=O)[O-])ccc2O)c(=O)n(-c2ccccc2)n1C", "inhibition": "11.2%"}, {"compound": "c1coc(-c2nnc(-c3ccco3)nn2)c1", "inhibition": "7.95%"}, {"compound": "COC1=C(Nc2ccccc2OC)C(=O)c2ccccc2C1=O", "inhibition": "-37.9%"}, {"compound": "COc1ccccc1NC(=O)Cn1c(O)c(N=NC(=O)c2ccccc2O)c2ccccc21", "inhibition": "2.2%"}, {"compound": "Cn1c(-c2ccc(C=O)s2)nc2c3ccccc3c3ccccc3c21", "inhibition": "22.3%"}, {"compound": "Cc1ccc(S(=O)(=O)C(C#N)c2nc3ccccc3nc2N2CCCC2)cc1C", "note": "(stereo not given)", "inhibition": "-3.55%"}, {"compound": "COc1ccc(/C=N/N=C2/CC(C)(C)Cc3n[nH]c(=O)cc32)cc1", "inhibition": "0.85%"}, {"compound": "N#Cc1c(N(CCO)CCO)nc(N)c2c(N)nc3c(c12)CC(=O)N3CC1CCCO1", "note": "(stereo not given)", "inhibition": "41.8% (active)"}, {"compound": "O=C(N/N=C/c1ccc(Cl)cc1)c1nc2ccc([N+](=O)[O-])cc2c(=O)[nH]1", "inhibition": "8.95%"}, {"compound": "O=C(c1cccn2c(=O)c3cc4ccccc4cc3nc12)N1CCN(c2ccccc2)CC1", "inhibition": "7.35%"}, {"compound": "COCCNC(=S)Nc1ccc2nsnc2c1", "inhibition": "-1.2%"}, {"compound": "Cc1cc(NCCO)c2cc(O)ccc2n1", "inhibition": "57.5% (active)"}, {"compound": "CCC(=O)N1CCc2cc(S(=O)(=O)NC(C(=O)NCc3ccc(C)cc3)C(C)C)ccc21", "note": "(stereo not given)", "inhibition": "-2.25%"}, {"compound": "CCC(=O)OCCNc1cc(Sc2nc3ccccc3s2)c2nonc2c1[N+](=O)[O-]", "inhibition": "1.05%"}, {"compound": "CC(C)c1ccc(NC(=O)C[n+]2ccn(C3=C([O-])c4ccccc4C3=O)c2)cc1", "inhibition": "-10.2%"}, {"compound": "C[n+]1cccc2cccc([O-])c21", "inhibition": "5.4%"}, {"compound": "CC(=O)Nc1cccc(NC(=S)Nc2cccc3ccccc23)c1", "inhibition": "-2.65%"}, {"compound": "Cc1oc2c(c(C)cc3oc(=O)c(CC(=O)N[C@H](C(=O)O)C(C)C)c(C)c32)c1C", "inhibition": "56.9% (active)"}, {"compound": "N#Cc1c2nc3ccccc3nc2n2cc(NC(=O)c3ccc(F)cc3)ccc12", "inhibition": "3%"}, {"compound": "COc1cccc(Cn2cccc(NC(=O)Nc3ccccc3C)c2=O)c1", "inhibition": "0%"}, {"compound": "N#Cc1c(NC(=O)CSc2ncnc3sccc23)oc(-c2ccco2)c1-c1ccco1", "inhibition": "7.1%"}, {"compound": "Cc1cccc(S(=O)(=O)C(C#N)c2nc3ccccc3nc2N2CC(C)OC(C)C2)c1", "note": "(stereo not given)", "inhibition": "9.45%"}, {"compound": "COc1ccc(CCN2Cc3c(cccc3[N+](=O)[O-])C2=O)cc1OC", "inhibition": "-1.3%"}, {"compound": "N=c1c(S(=O)(=O)c2ccc(Cl)cc2)cc2c(=O)n3ccccc3nc2n1Cc1ccco1", "inhibition": "-23.2%"}, {"compound": "O=C(CSc1ccc(Br)c2cccc(Cl)c12)Nc1ccc(S(=O)(=O)Nc2nccs2)cc1", "inhibition": "-50.4%"}, {"compound": "COc1cc(C2c3c(oc4ccccc4c3=O)C(=O)N2c2nccs2)ccc1O", "note": "(stereo not given)", "inhibition": "7.95%"}, {"compound": "c1ccc2c3c(cc(N4CCOCC4)c2c1)OC1(N2CCOCC2)CCCCC1O3", "note": "(stereo not given)", "inhibition": "16%"}, {"compound": "COCCNC(=O)c1c(N)n(CCCn2ccnc2)c2nc3ccccc3nc12", "inhibition": "40% (active)"}, {"compound": "S=C(NCc1ccc2c(c1)OCO2)Nc1ccc2nsnc2c1", "inhibition": "-0.25%"}, {"compound": "COc1ccc(-c2nc3ccc([N+](=O)[O-])cc3[nH]2)cc1", "inhibition": "23.2%"}, {"compound": "Cc1ccc(-c2[nH]c(-c3ccc(C(=O)O)cc3)nc2-c2ccccc2)cc1", "inhibition": "43.1% (active)"}, {"compound": "O=C(NCc1ccccc1)c1ccc2nc(-c3ccco3)c(-c3ccco3)nc2c1", "inhibition": "15.6%"}, {"compound": "COCCNC(=O)CCC1CCN(Cc2ccc(-c3ccccc3)cc2)CC1", "inhibition": "65.5% (active)"}, {"compound": "COc1ccc2[nH]c3c(=O)n(CCCC(=O)NC4CCC(C)CC4)c(=S)[nH]c3c2c1", "note": "(stereo not given)", "inhibition": "6.2%"}, {"compound": "N#Cc1c(N2CCN(c3ccc(F)cc3)CC2)nc(N)c2c(N)nc3c(c12)CC(=O)N3C1CC1", "inhibition": "16.5%"}, {"compound": "COc1ccc2c(c1)c(=O)oc1c(C)c(OCc3ccc(C(=O)O)cc3)ccc12", "inhibition": "31.4% (active)"}, {"compound": "Cc1ccc(S(=O)(=O)N2CCCCC2)cc1NC(=O)COC(=O)c1c(F)cccc1F", "inhibition": "-11.4%"}, {"compound": "O=C(NC1(O)C(=O)c2ccccc2C1=O)c1c(Cl)cccc1Cl", "inhibition": "50.4% (active)"}, {"compound": "COc1cccc(C(c2c(C)[nH]n(-c3ccccc3)c2=O)c2c(C)[nH]n(-c3ccccc3)c2=O)c1OC", "inhibition": "-27.4%"}, {"compound": "CCOC(=O)c1c(NC(=O)C2C3C=CC(CC3)C2C(=O)O)sc(C)c1CC", "note": "(stereo not given)", "inhibition": "0.4%"}, {"compound": "CC1=NN(c2ccc(Cl)cc2)C(=O)C1C(c1ccccc1O)c1c(C)[nH]n(-c2ccc(Cl)cc2)c1=O", "note": "(stereo not given)", "inhibition": "-12.7%"}, {"compound": "O=c1c2ccccc2nc(/C=C/c2cccnc2)n1Cc1ccccc1", "inhibition": "30.9% (active)"}, {"compound": "Cc1[nH]n(-c2ccccc2)c(=O)c1C(c1cccc([N+](=O)[O-])c1)c1c(C)[nH]n(-c2ccccc2)c1=O", "inhibition": "-11.2%"}, {"compound": "O=C(CNc1ccc2ccccc2c1)N/N=C/c1cc2ccccc2nc1Cl", "inhibition": "2.4%"}, {"compound": "Cc1cc(=O)oc2cc(OCc3ccc(C(=O)OCC(=O)Nc4ccc(N(C)C)cc4)cc3)ccc12", "inhibition": "11.7%"}, {"compound": "NCCSc1c(-c2ccccc2)[nH]c2ccccc12", "inhibition": "0.7%"}, {"compound": "O=C(NC(=S)Nc1cccc2c(O)cccc12)c1ccccc1[N+](=O)[O-]", "inhibition": "-1.65%"}, {"compound": "CC(=O)c1ccc(NC(=S)Nc2cccc3ccccc23)cc1", "inhibition": "14.1%"}, {"compound": "CC1=CC(C)(C)N2C(=O)C(=Nc3ccc(O)cc3)c3cccc1c32", "inhibition": "-3.6%"}, {"compound": "O=[N+]([O-])c1ccc(O)c(C=Nc2cccc3ncccc23)c1", "inhibition": "4.3%"}, {"compound": "Cc1cccc2nc(-c3ccco3)c(Nc3ccc4c(c3)OCO4)n12", "inhibition": "-6.85%"}, {"compound": "O=C(/C=C/c1ccco1)NC(=S)NNC(=O)c1ccco1", "inhibition": "-18.9%"}, {"compound": "Cc1ccc(C(=O)NC(C)c2nc3ccccc3n2CC(=O)Nc2c(C)cc(C)cc2C)cc1", "note": "(stereo not given)", "inhibition": "25.5%"}]}]}
